Screening results from PubChem.
Rows were chosen to be rich in hits. Some 3% of all compounds tested hit in one or more screens of this group.
LmPK inh: qHTS Assay for Inhibitors of Leishmania Mexicana Pyruvate Kinase (LmPK); Potency, µM (series often up to 57.5 µM), actives largely listed as inhibitors; purified LmPK, Kinase-Glo ATP luminescence, 1 h; 290,000 tested, 0.37% active
Target sequence (Q27686 whole entry, looked up): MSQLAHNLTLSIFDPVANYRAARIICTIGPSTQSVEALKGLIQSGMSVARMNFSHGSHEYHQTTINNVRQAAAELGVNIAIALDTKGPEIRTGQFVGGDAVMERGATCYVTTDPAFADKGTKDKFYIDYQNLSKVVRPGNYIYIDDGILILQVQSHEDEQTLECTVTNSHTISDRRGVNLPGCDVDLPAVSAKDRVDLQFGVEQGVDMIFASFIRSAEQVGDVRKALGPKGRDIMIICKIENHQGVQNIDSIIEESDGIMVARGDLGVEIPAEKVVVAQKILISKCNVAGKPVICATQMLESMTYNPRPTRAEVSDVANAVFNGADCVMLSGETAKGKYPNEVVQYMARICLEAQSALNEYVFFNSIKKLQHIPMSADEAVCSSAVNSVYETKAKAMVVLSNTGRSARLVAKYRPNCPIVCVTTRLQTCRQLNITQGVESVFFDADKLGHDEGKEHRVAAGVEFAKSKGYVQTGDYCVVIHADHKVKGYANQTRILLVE
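0.1 nM LmPK, 0.5 mM PEP, 0.1 mM ADP; 50 mM imidazole pH 7.2, 7 mM MgCl2, 50 mM KCl; 1 h RT. Kinase-Glo luminescence readout, normalized to no-enzyme (full inhibition) and uninhibited wells.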
Sm TGR inh: qHTS Assay for the Inhibitors of Schistosoma Mansoni Peroxiredoxins; Schistosoma mansoni thioredoxin glutathione reductase (TGR), Q962Y6; purified TGR, DTNB reduction, TNB absorbance 405 nm; Potency, µM (series often up to 114 µM), usual class: inhibitors; 360,000 tested, 3% active; AID 485364, 2010; further: nearly all actives have a fitted effect of over 60% in size
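First, TGR (20 nM dispensed) and NADPH were mixed with compound. Second, a 15 min room-temperature incubation followed. Third, further NADPH and then DTNB were added to start the reaction. Finally, TNB absorbance was monitored kinetically.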
RE007 growth inh: qHTS Assay for Inhibitors of the HIV-1 protein Vpr | S. pombe RE007 Vpr strain, BacTiter-Glo ATP luminescence, 24 h | Potency, µM (top dose mostly 92.2 µM), actives largely listed as inhibitors | 360,000 tested, 0.21% active | AID 651644, 2012; active means well fitted falling curve with a large enough effect; inconclusive means small, poorly fitted or top-dose-only effect; inactive means no such curve, though single readings can be large or run the other way; further: nearly all actives have a fitted effect of over 50% in size
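Fission yeast strain RE007, carrying one chromosomally integrated HIV-1 vpr copy, was seeded at OD 0.01 in PMG+AL medium with 23 nL pinned compound. After 24 h at 30 °C and 99% humidity, viability was read by BacTiter-Glo luminescence.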
TbPYK inhibitor: qHTS of Trypanosoma Brucei Inhibitors. pyruvate kinase (Trypanosoma brucei), Q57TT1. TbPYK enzyme, Kinase-Glo Plus ATP luminescence, 45 min. Potency, µM (doses to about 76.8 µM), hits mostly inhibitors. 410,000 tested, 0.12% active. AID 624173, 2012; further: nearly all actives have a fitted effect of over 50% in size
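Luminescent Kinase-Glo Plus end-point after 45 min room-temperature reaction of T. brucei pyruvate kinase started with 130 uM ADP (final). Buffer TEA 50 mM pH 7.2 with KCl, MgCl2, BSA, Tween-20; titration-based qHTS with fitted concentration-effect curves.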
Hits are given with their value; - = inactive; ? = inconclusive; . = no result given; [ ] = another dose, or the depositor's remark. Unless noted, the call rests on the fitted dose curve; in most records, active means well fitted curve in the direction sought with a large enough effect; inconclusive means small, poorly fitted or top-dose-only effect, or another doubt; inactive means no such curve, though single readings can be large; an effect the other way counts as inactive or inconclusive.

SMILES | LmPK inh | Sm TGR inh | RE007 growth inh | TbPYK inhibitor
CN(C)CCc1c[nH]c2ccccc12 | . | . | . | -
c1ccc(-c2cc(-c3nc(-c4ccccn4)no3)c3ccccc3n2)cc1 | . | . | - | -
COc1ccc([C@]23Cc4cc(OC)c(OC)cc4C(O2)c2c(cc(C)oc2=O)O3)cc1 | -[11.5 µM] | 7.1µM | . | .
CCOc1ccccc1-c1ccc(C(=O)NCc2ccccc2)o1 | - | ? | - | -
CCOC(=O)c1sc(N2C(=O)c3oc4ccc(F)cc4c(=O)c3C2c2cccc(OC)c2)nc1C (stereo not drawn) | . | - | . | -
Oc1c(Cl)cc(Cl)cc1C1=NNC(c2ccc(Cl)cc2)C1 (stereo not drawn) | - | 3.2µM | - | -
C=C(CC)C(=O)c1ccc(OCC(=O)O)c(Cl)c1Cl | - | 35.5µM | - | -
CN(Cc1ccc(OC(F)F)cc1)C(=O)c1ccc(S(=O)(=O)N(C)c2ccccc2)cc1 | . | - | - | -
CC(=O)[C@@H]1[C@@H]2C(=O)N(C3CCCCC3)C(=O)[C@@H]2C2c3ccccc3C=CN21 (stereo partly drawn) | - | 25.1µM | . | .
CSCCC1NC2(C(=O)Nc3c2ccc(Cl)c3C)[C@@H]2C(=O)N(C3CCCC3)C(=O)[C@H]12 (stereo partly drawn) | - | - | - | -
Cc1ccc(NS(=O)(=O)c2c(C)nc3sccn3c2=O)c(Cl)c1 | . | - | . | -
CCCSC1=C(C#N)C(c2cc(OC)ccc2OC)CC(=O)N1 (stereo not drawn) | - | - | - | -
CC1=C(n2nnc3ccccc32)C(c2ccccc2)C(C#N)=C(N)O1 (stereo not drawn) | - | 35.5µM | - | -
COC(=O)c1cc2oc3ccccc3c2n1CC(=O)Nc1cc(OC)cc(OC)c1 | . | - | . | -
O=C(NC(=S)Nc1ccccc1Br)C1CCCCC1 | . | . | - | -
Cn1cnc(S(=O)(=O)Nc2ccccc2N2CCOCC2)c1 | - | - | - | -
COc1cccc(Nc2sc(C(=O)c3ccc(F)cc3)c(N)c2C(=O)NCc2ccc(C)cc2)c1 | . | - | . | -
COc1cccc(-c2nc(CS(=O)CC(=O)O)c(C)o2)c1 (stereo not drawn) | - | ? | - | -
O=C1CC(c2ccco2)c2ccc3ccccc3c2N1 (stereo not drawn) | - | 45µM | - | -
CN(C)CCNc1nc(-c2ccco2)c2c(c1C#N)CC(C)(C)OC2 | - | - | - | -
Cc1ccc2nc(CN3CCN(S(=O)(=O)c4ccc(C(C)C)cc4)CC3)oc2c1 | . | - | . | -
Cc1cc(C)c2cc(CN(Cc3ccco3)C(=O)NCc3ccccc3)c(=O)[nH]c2c1 | - | 50.1µM | - | -
CCCN1C(=O)C(O)(CC(=O)c2ccc(OC)c(OC)c2)c2ccccc21 (stereo not drawn) | . | - | . | -
Cc1cccc(N2C(=O)NC(=O)/C(=C/c3cc4c(cc3[N+](=O)[O-])OCO4)C2=O)c1 | - | 2.2µM | - | ?
COc1cc(C2CC(=O)N(c3ccc(C)c(Cl)c3)C3=C2C(=O)OC3)cc(OC)c1OC (stereo not drawn) | . | - | . | -
SMILES | LmPK inh | Sm TGR inh | RE007 growth inh | TbPYK inhibitor
CCn1ccc2cc(S(=O)(=O)N3CCCN(C(=O)Nc4ccc(C)cc4Cl)CC3)ccc21 | . | - | . | -
N#CC1=C(SCC(=O)Nc2ccc(C(=O)O)cc2)NC(=O)CC1c1ccco1 (stereo not drawn) | - | 35µM | - | -
O=C(NC(=S)Nc1ccccc1Br)C1CCCC1 | - | 13µM | ? | -
COc1cccc(-c2csc(NC3OC(=O)c4c3ccc(OC)c4OC)n2)c1 (stereo not drawn) | - | 39.8µM | - | -
O=C(NCc1cccc(F)c1)c1ccc(CS(=O)c2ccccc2Cl)o1 (stereo not drawn) | . | ? | . | -
O=C1NC(=O)N(c2ccccc2)C(=O)/C1=C\C=C\c1ccccc1 | - | 14µM | - | ?
CCN(CC)CCn1c(=S)[nH]c2cc(C(=O)NCCc3ccc(OC)c(OC)c3)ccc2c1=O | . | . | - | -
CS(=O)(=O)c1ncc(Cl)c(C(=O)N2CCN(c3cccc(Cl)c3)CC2)n1 | . | 3.5µM | . | -
CCN(CC)CCN(Cc1cc2cc3c(cc2[nH]c1=O)OCCO3)C(=S)NCCCN(C)C | - | ? | - | -
CC(C)c1cc(C(=O)OCC(=O)NC2CCS(=O)(=O)C2)c(O)c(C(C)C)c1 (stereo not drawn) | . | . | - | -
Oc1ccc(C2Nc3cccc4cccc(c34)N2)c(O)c1 | - | 50µM | - | -
O=C(CCN1C(=O)C2CCCCC2C1=O)N1CCN(S(=O)(=O)c2cccc(F)c2)CC1 (stereo not drawn) | . | 56µM | - | -
COCCn1c(C)cc(O)c(C(c2ccc(F)cc2)N2CCC(C)CC2)c1=O (stereo not drawn) | . | 10µM | . | -
CCN(CC)/C(Sc1ccccc1)=C(/C(Cl)=C(Cl)Cl)[N+](=O)[O-] | - | 56µM | - | -
CCOc1ccc(C2C(=O)N(C3CCCCCC3)CC(=O)N2Cc2ccccc2)cc1OC (stereo not drawn) | . | - | . | -
C=CCn1c(-c2csc3ccccc23)n[nH]c1=S | 11µM | - | - | ?
Cc1ccc(-c2nn3c(C)nnc3s2)cc1NC(=O)c1ccc(Br)o1 | - | 50µM | - | -
Cc1cc(C)c(CN2CCN(CCCn3ccc(NC(=O)OCc4ccccc4)nc3=O)CC2)c(C)c1 | . | . | - | -
O=C1NC(=O)N(c2ccccc2)C(=O)/C1=C\c1ccc([N+](=O)[O-])s1 | - | 10µM | ? | ?
O=C(NCC(c1cccs1)S(=O)(=O)c1cccs1)c1cccc(F)c1 (stereo not drawn) | . | 20µM | . | -
CC(C)CN1CCN(Cc2cn(C)c3ccccc23)CC1CCO (stereo not drawn) | - | 89µM | - | -
O=C(O)c1cc(NC(=S)NC(=O)C(c2ccccc2)c2ccccc2)ccc1Cl | - | - | - | -
COc1ccc(-c2c(C)nn3c(N)c(-c4ccccc4)cnc23)cc1OC | - | 40µM | - | -
FC(F)(F)C1=Nc2cccc3cccc(c23)N1 | . | 18µM | - | -
COc1cc2c(cc1OC)C(c1ccco1)CC(=O)N2 (stereo not drawn) | - | - | - | -
SMILES | LmPK inh | Sm TGR inh | RE007 growth inh | TbPYK inhibitor
COC(=O)/C(=C/c1c[nH]c2ccccc12)NC(C)=O | - | - | - | -
COc1ccc(N2CCN(C(=O)c3ccc(C)c(NC(=O)c4nsc5ccccc45)c3)CC2)cc1 | . | - | . | -
COC(=O)c1ccc(C(C(=O)NC2CCCCC2)N(Cc2ccc(F)cc2)C(=O)Cc2cccs2)cc1 (stereo not drawn) | - | - | . | -
Clc1cccc(-c2nc(-c3ccccn3)no2)c1 | 10µM | - | ? | -
COc1cc2c(cc1OC)CN(C(=O)Cc1ccccc1)CC2 | - | - | - | -
Cc1ccc(C)c(N2CCN(CCCNC(=O)c3nnc(Cc4ccc(F)cc4Cl)o3)CC2)c1 | . | - | . | -
CC1(C)Cc2c(C#N)c(NCc3ccco3)nc(-c3ccco3)c2CO1 | - | 7.9µM | - | -
